# Source: PubChem BioAssay (National Center for Advancing Translational Sciences (NCATS))
# The list is not random: actives were taken first. Their share in the collection is about 2.5%.
# Cruzain noTriton – cruzain (T. cruzi) inhibition without detergent; purified cruzain, Z-FR-AMC fluorescence, no detergent; Potency, µM, for inactives: max response, negative = inhibition, hits mostly inhibitors; hit rate 2.3% among 200,000; AID 1476;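 further: plate controls were enzyme without inhibitor for no effect and buffer without enzyme for full effect; nearly all actives have a fitted effect of over 40% in size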
# Target sequence (P25779 123-467 limits assumed): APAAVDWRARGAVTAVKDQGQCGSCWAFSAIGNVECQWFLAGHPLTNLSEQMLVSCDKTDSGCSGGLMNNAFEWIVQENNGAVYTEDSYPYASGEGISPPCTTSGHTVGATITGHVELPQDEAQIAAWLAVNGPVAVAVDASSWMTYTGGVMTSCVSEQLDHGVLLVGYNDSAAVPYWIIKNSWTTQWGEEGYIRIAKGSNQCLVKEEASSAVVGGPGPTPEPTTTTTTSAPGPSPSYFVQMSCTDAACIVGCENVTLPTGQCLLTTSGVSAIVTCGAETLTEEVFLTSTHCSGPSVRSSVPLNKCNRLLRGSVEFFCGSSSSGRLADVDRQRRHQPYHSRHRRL
#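 Detergent-free condition (0.00005% Triton X-100) in acetate buffer pH 5.5 with DTT. 1.5 nM enzyme and compound were pre-mixed 15 min, then 2 uM Z-FR-AMC substrate added; reaction progress from fluorescence change between first and third reads (60 s).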
# Cruzain Triton – cruzain (T. cruzi) inhibition with detergent. purified cruzain, Z-FR-AMC fluorescence, 0.01% Triton. AID 1478. Potency, µM, inactives show max response, negative = inhibition, actives largely listed as inhibitors. P25779. hit rate 0.43% among 200,000;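 further: plate controls were neutral wells for no effect and buffer without enzyme for full effect; nearly all actives have a fitted effect of over 40% in size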
#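 15 min RT preincubation of 1.5 nM cruzain with compound, then 2 uM Z-FR-AMC added; kinetic AMC fluorescence, 60 s delta. Triton X-100 0.01%, pH 5.5.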
# * = called active by the depositor; ? = inconclusive; ! = repeats disagree. The call rests on the fitted dose curve; in most records, active means well fitted curve in the direction sought with a large enough effect; inconclusive means small, poorly fitted or top-dose-only effect, or another doubt; inactive means no such curve, though single readings can be large; an effect the other way counts as inactive or inconclusive. Potency means the concentration at half of the fitted maximal effect.
SMILES,Cruzain noTriton,Cruzain Triton
N#Cc1c(N)sc(=S)c2c1CCN(Cc1ccccc1)C2,12.6µM*,28.2µM*
Cc1nc2c(-c3ccccc3)c(C)nn2c(C)c1CCC(=O)Nc1ccccc1F,-6.8%,-2.7%
O=C(O)c1cccc(NC(=O)c2cccc(S(=O)(=O)N3CCCCC3)c2)c1,2.3%,-3.0%
O=C(NNC(=O)c1cccs1)c1ccc(Br)o1,-15.1%,-19.2%
Cc1ccc(NC(=[OH+])c2cc3ccccc3cc2O)c(C)c1.Cc1ccc(NC(=[OH+])c2cc3ccccc3cc2O)c(C)c1.[Ni],29.9%,4.7%
O=C1c2ccccc2C(=O)c2c(Nc3cc4c5c(ccc6c7ccc8c9c(cc(Nc%10cccc%11c%10C(=O)c%10ccccc%10C%11=O)c(c3c56)c97)-c3ccccc3C8=O)C(=O)c3ccccc3-4)cccc21,6.2%,-3.5%
Cc1cc(Br)cc2c1N(Cc1ccccc1OC(C)C)C(=O)C2=O,-25.3%,-4.5%
Cc1ccc(N2C(=O)[C@@H]3[C@H](C2=O)[C@H]2C=CC=NN2[C@@H]3C(=O)Nc2ccc(Cl)cc2)cc1,-0.6%,-8.1%
CCn1c2ccccc2c2cc(NC(=O)c3cc(OC)cc(OC)c3)ccc21,?,-6.2%
O=C(NCc1ccc2[nH]c3c(c2c1)CCCC3)c1ccc(S(=O)(=O)N2CCCCC2)cc1,?,-3.4%
O=C(Nc1ccc2nn(-c3ccc(F)cc3)nc2c1)c1cccc2c(Cl)cccc12,-3.5%,2.0%
O=c1c(C(c2ccccc2)c2c(O)sc3ccccc3c2=O)c(O)sc2ccccc12,?,25.1µM*
Cc1ccc(N2CCN(C3=NC(=O)C(Cc4ccccc4)S3)CC2)cc1 (stereo unspecified),-4.0%,28.2µM*
O=S(=O)(c1ccc(Cl)cc1)c1nc(-c2ccccc2Br)oc1NCc1ccccc1,?,-7.4%
Oc1c(C(O)(c2ccccc2)c2ccc3ccccc3c2O)ccc2ccccc12,?,-2.2%
CCCCCOc1ccc(N2C(=O)CC(N(O)c3ccccc3)C2=O)cc1 (stereo unspecified),25.1µM*,-1.1%
O=C(COC(=O)CN1C(=O)c2ccccc2C1=O)Nc1ncc(Cl)cc1Cl,-20.4%,-5.7%
CCOC(=O)N1CCN(C(=O)CS(=O)(=O)c2cn(Cc3ccccc3Cl)c3ccccc23)CC1,?,3.0%
CCOc1ccc(C2=NC(c3cccs3)=Nc3ccc(C(C)C)cc3N2)cc1,3.16µM*,-7.0%
Cc1ccc(S(=O)(=O)NNC(=O)c2cc3cc4ccccc4nc3s2)cc1,-5.3%,-13.6%
COC(=O)Cn1c(=NC(=O)c2ccc([N+](=O)[O-])s2)sc2cc(Br)ccc21,10µM*,-4.2%
Cc1ccc(OCC(=O)Nc2ccc3nc(SCCOc4ccccc4)sc3c2)cc1,-0.9%,-1.9%
C#CCOC(=O)NC(/C=C/CCCC)c1ccccc1 (stereo unspecified),-3.8%,1.0%
COC(=O)c1ccc(C(=O)Nc2cc(Cl)ccc2Cl)cc1NC(=O)c1ccc(N(C)C)cc1,3.16µM*,-4.8%
Nc1cc(C(=O)O)c(O)c(S(=O)(=O)O)c1,0.1%,0.8%
SMILES,Cruzain noTriton,Cruzain Triton
COc1ccc(C2=C(C)C(=O)N(Cc3ccc(C(=O)NCc4cccc(C)c4)cc3)S2(=O)=O)cc1,25.1µM*,-18.6%
O=C(Nc1nnc2n1CCS2)c1cc(C(F)(F)F)cc(C(F)(F)F)c1,-4.1%,-1.3%
Cc1cccc(N=Nc2c(N)n[nH]c2-c2ccc(Cl)cc2)c1,25.1µM*,-5.9%
C/C(=N\NC(=O)CNC(=O)C(c1ccccc1)c1ccccc1)c1ccc(C(C)(C)C)cc1,?,0.8%
CCCCn1c2ccc(F)cc2c2nnc(SCCN3CCCCC3)nc21,?,15.8µM*
COc1cc(N=c2ssnc2Cl)cc(OC)c1,15.8µM*,-12.0%
CCOc1ccccc1N1C(=O)CC(N(O)c2ccccc2)C1=O (stereo unspecified),-4.9%,-1.2%
COc1ccccc1-c1cc(C(=O)Nc2sc3c(c2C#N)CCC(C)C3)c2ccccc2n1 (stereo unspecified),3.16µM*,0.8%
O=c1[nH]c2[nH]c(=S)[nH]c(=S)c2[nH]1,3.0%,2.4%
O=C(O)c1cc(O)c2c(c1)[C@H]([C@H]1c3cc(C(=O)O)cc(O)c3C(=O)c3c(O[C@@H]4OC(CO)C(O)C(O)C4O)cccc31)c1cccc(O[C@@H]3OC(CO)C(O)C(O)C3O)c1C2=O (stereo partly specified),?,15.8µM*
Fc1ccc(CSc2ncnc3c2oc2ccccc23)cc1,0.0%,-3.1%
CCOc1ccc(C2CC(=O)Nc3nc(SCc4ccccc4C)[nH]c(=O)c32)cc1OC (stereo unspecified),?,-1.8%
COc1cc2c(cc1NC(=O)CN1CCN(S(=O)(=O)c3ccccc3F)CC1)oc1ccccc12,25.1µM*,1.3%
COc1cccc(-c2csc(N3CCN(Cc4ccccc4)CC3)n2)c1,-24.2%,-10.3%
Nc1c(C(=O)Nc2ccc(C(F)(F)F)cc2)sc2nc(-c3cccs3)ccc12,?,-8.8%
O=C(NCc1ccccc1)C(c1ccc(F)cc1)N(Cc1ccc2c(c1)OCO2)C(=O)Cn1nnc(-c2cccs2)n1 (stereo unspecified),12.6µM*,-1.5%
COc1ccc(CCN2C(=O)c3oc4cc(C)cc(C)c4c(=O)c3C2c2ccc(F)cc2)cc1OC (stereo unspecified),-8.8%,-0.7%
CCCCCC#CC[C@@H](O)/C=C/C=C/C=C\[C@@H](O)CCCC(=O)O,-4.6%,-2.2%
Cc1ccccc1Nc1nc(CSc2nnnn2-c2ccccc2)cs1,20µM*,1.0%
Clc1cccc(-n2cc(-c3ccccc3)c3c(N4CCCCC4)ncnc32)c1,-6.0%,-0.2%
Cc1nn(C(=O)c2ccccc2)c(C)c1Sc1ccc(Cl)cc1,3.2%,-5.9%
CCOC(=O)Nc1ccc2c(CN3C(=O)NC4(CCCC4)C3=O)cc(=O)oc2c1,-8.5%,-22.7%
Cc1cc(NC(=O)c2ccc3c(c2)C(=O)N(C)C3=O)no1,9.7%,1.7%
COC(=O)NC(c1ccccc1)c1c[nH]c2ccc(OC)cc12 (stereo unspecified),-11.7%,2.0%
CC1(C)O[C@H]2C[C@@H]3[C@H]4CCC5=CC(=O)C=C[C@]5(C)[C@@]4(F)[C@@H](O)C[C@]3(C)[C@]2(C(=O)CO)O1,-0.6%,0.5%
SMILES,Cruzain noTriton,Cruzain Triton
CC(C)c1ccc2[nH]c(O)c(N=NC(=O)c3cccc(S(=O)(=O)N4CCCCC4)c3)c2c1,25.1µM*,-6.8%
CC1CCN(c2ccc(/C=N/n3nnnc3N)cc2[N+](=O)[O-])CC1,-10.1%,-1.5%
O=C(Nc1ccc(Cl)c(Cl)c1)c1cc(S(=O)(=O)N2CCN(c3cccc(Cl)c3)CC2)ccc1F,3.16µM*,0.5%
O=C(NC(=S)Nc1ccccc1N1CCCC1)c1ccc([N+](=O)[O-])cc1,?,-5.5%
Cc1sc(/C=C2\C(=O)ON=C2c2ccccc2)cc1Br,25.1µM*,?
CC(=O)NC1C(O)C[C@@](O)(C(=O)O)OC1[C@@H](O)C(O)CO (stereo partly specified),-7.3%,1.8%
Cc1nc(-c2cccnc2)sc1CCNS(=O)(=O)c1ccc(F)cc1,-2.7%,-5.7%
COc1cc(NC(=O)CN2C(=O)NC(C)(c3ccc4ccccc4c3)C2=O)c(C)cc1[N+](=O)[O-] (stereo unspecified),20µM*,-7.5%
COc1ccc(/C=C/C(=O)Nc2ccccc2C(=O)O)cc1OC,-16.0%,-6.7%
CC(=O)Nc1ccc(C2Sc3ccccc3NC3=C2C(=O)c2ccccc23)cc1 (stereo unspecified),-5.3%,-8.6%
COc1ccc(C2=NS(=O)(=O)N(C)C(C(=O)Nc3ccc(OC(F)(F)F)cc3)=C2)cc1,10µM*,-3.9%
C=C(C)C(=O)/C=C/c1ccc(Br)cc1,-3.2%,0.0%
COC(=O)c1ccc(CSc2nc3ccc(Cl)cc3[nH]2)o1,-7.6%,5.3%
COC(=O)c1ccc(CS(=O)(=O)c2ccccc2C)o1,15.8µM*,2.8%
COc1ccc(C)cc1NC(=O)CSc1nnc(-c2ccc(C)cc2)o1,-3.6%,-3.6%
COc1ccc(C2Nc3ccccc3C(=O)N2Cc2ccco2)cc1COc1ccc(F)cc1 (stereo unspecified),25.1µM*,-9.4%
